# Assay results taken from PubChem BioAssay.
# The source made the active and inactive calls.
# Legend:
# [1] = optical density shifts of acrAB sulA E. coli – strain DRC41, OD650, 48 h, E. coli filamentation inducer project, primary screen (AID 1152); details: higher = more signal, called active from +8 up or from −8 down;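 further: E. coli MC1000 strain DRC41 lacking acrAB efflux pump and sulA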
# [2] = probe aLefty1 binding on compound microarray – biochemical, small-molecule microarray, 635/667 nm fluorescence, primary screen (AID 1153); details: higher = more signal;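 further: score merges spot fluorescence with signal-to-noise ratio from the scanned slide images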
# [3] = plasmodial surface anion channel blockers, osmotic lysis – cell-based, P. falciparum Indochina, OD700, 1 h, primary screen (AID 1154); details: P. falciparum Indochina infected RBC osmotic lysis, higher = more signal, called active from +8 up or from −8 down
# [4] = plasmodial surface anion channel blockers, osmotic lysis – cell-based, P. falciparum Indochina, OD700, 2 h, primary screen (AID 1155);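 further: lysis reports solute entry through the parasite surface anion channel PSAC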; details: P. falciparum Indochina infected erythrocytes, higher = more signal, called active from +8 up or from −8 down
# [5] = changes in parasitized red cell lysis, either direction – P. falciparum Indochina, OD700, 3 h, PSAC antagonist project, primary screen (AID 1156); details: P. falciparum-infected erythrocytes, osmotic lysis, higher = more signal, called active from +8 up or from −8 down
# [6] = plasmodial surface anion channel blockers, osmotic lysis – cell-based, P. falciparum Indochina, OD700, 18 h, primary screen (AID 1157); details: P. falciparum Indochina infected erythrocytes, osmotic lysis OD700, 18 h; higher = more signal, called active from +8 up or from −8 down
# [7] = S6 kinase pathway phospho-S6 level changes – cell-based, A549, cytoblot, luminescence, serum-stimulated, primary screen (AID 1158); details: 5 h, higher = more signal;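 further: serum-stimulated A549 lung adenocarcinoma cells; signal is phosphorylated S6 detected by cytoblot immunostaining with HRP secondary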
# [8] = biological target: NADPH oxidase 2 (Homo sapiens) (UniProt P04839); assay: compounds shifting NOX2 Amplex Red fluorescence – cell-based, HEK293-NOX2, PMA-stimulated, NOX inhibitor project, primary screen (AID 1159); details: 45 min, higher = more signal, called active from +8 up or from −8 down; further: test concentration not given here
# [9] = biological target: NADPH oxidase 4 (Homo sapiens) (UniProt Q9NPH5); assay: compounds shifting NOX4 Amplex Red fluorescence – cell-based, HEK293-NOX4, tetracycline-induced, NOX inhibitor project, primary screen (AID 1160); details: HEK293-NOX4, Amplex Red H2O2 fluorescence, 45 min; higher = more signal, called active from +8 up or from −8 down
# [10] = biological target: NADPH oxidase 5 (Homo sapiens) (UniProt Q96PH1); assay: compounds shifting NOX5 Amplex Red fluorescence – cell-based, HEK293-NOX5, NOX inhibitor project, primary screen (AID 1161); details: HEK293-NOX5, ionomycin, 45 min, higher = more signal
# [11] = compound effects on lung adenocarcinoma cell viability – A549, calcein-AM fluorescence, 48 h, basal, profiling panel (AID 1162); details: higher = more signal; further: test concentration not given here
# [12] = compound effects on differentiated 3T3-L1 adipocyte viability – cell-based, 3T3-L1 adipocytes, calcein-AM fluorescence, 48 h, basal, profiling panel (AID 1163); details: 3T3-L1 adipocytes viability, higher = more signal; further: test concentration not given here
# [13] = compound effects on hepatocellular carcinoma cell viability – HepG2, calcein-AM fluorescence, 48 h, basal, profiling panel (AID 1164); details: higher = more signal; further: test concentration not given here
# [14] = compound effects on multiple myeloma cell viability – MM1S, calcein-AM fluorescence, 48 h, basal, profiling panel (AID 1165); details: higher = more signal;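 further: viability of MM1S multiple myeloma cells under basal unstimulated conditions; test concentration not given here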
# [15] = calcein-AM signal in unstimulated myeloma cells – cell-based, calcein-AM fluorescence, 48 h, PK04 Diversity Set, profiling panel (AID 1166); details: RPMI8226 myeloma viability, higher = more signal;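 further: cells grown under basal conditions without added stimulus; test concentration not given here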
# [16] = JC-1 mitochondrial signal, unstimulated HepG2 cells – cell-based, JC-1 fluorescence, 24 h, 100 nL compound, profiling panel (AID 1167); details: HepG2 mitochondrial potential, higher = more signal; further: test concentration not given here
# [17] = JC-1 mitochondrial signal, unstimulated adipocytes – cell-based, JC-1 fluorescence, 3T3-L1 adipocytes, 24 h, 100 nL compound, profiling panel (AID 1168); details: JC-1 mitochondrial fluorescence, higher = more signal, called active from +8 up or from −8 down; further: test concentration not given here
# [18] = JC-1 mitochondrial signal, unstimulated myeloma cells – cell-based, JC-1 fluorescence, RPMI8226, 24 h, 100 nL compound, profiling panel (AID 1169); details: JC-1 mitochondrial potential fluorescence, higher = more signal; further: test concentration not given here
# [19] = JC-1 mitochondrial signal, unstimulated MM1S myeloma – cell-based, JC-1 fluorescence, 24 h, 100 nL compound, profiling panel (AID 1170); details: MM1S mitochondrial potential, higher = more signal; further: test concentration not given here
# [20] = resazurin metabolic signal in A549 cells – cell-based, resazurin fluorescence, 24 h, PK04 Diversity Set, profiling panel (AID 1171); details: A549 viability, higher = more signal, called active from +8 up or from −8 down; further: test concentration not given here
# Sequence of NADPH oxidase 4 (Homo sapiens) (Q9NPH5 whole entry, looked up): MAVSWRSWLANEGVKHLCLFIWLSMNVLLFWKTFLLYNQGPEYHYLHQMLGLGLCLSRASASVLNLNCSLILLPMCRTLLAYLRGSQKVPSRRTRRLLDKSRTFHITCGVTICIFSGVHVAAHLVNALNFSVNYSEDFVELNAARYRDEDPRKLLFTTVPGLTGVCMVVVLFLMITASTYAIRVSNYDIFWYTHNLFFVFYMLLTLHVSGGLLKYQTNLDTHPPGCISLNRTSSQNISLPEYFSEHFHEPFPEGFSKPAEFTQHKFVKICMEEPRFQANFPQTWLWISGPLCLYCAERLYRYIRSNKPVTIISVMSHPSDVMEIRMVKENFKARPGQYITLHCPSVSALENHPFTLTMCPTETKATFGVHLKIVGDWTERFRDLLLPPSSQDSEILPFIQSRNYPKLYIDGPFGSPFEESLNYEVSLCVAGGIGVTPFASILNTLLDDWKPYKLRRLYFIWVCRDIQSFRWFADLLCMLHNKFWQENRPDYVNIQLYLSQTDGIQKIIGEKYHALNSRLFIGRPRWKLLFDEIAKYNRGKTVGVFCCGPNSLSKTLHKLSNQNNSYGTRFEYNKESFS
# Sequence of NADPH oxidase 2 (Homo sapiens) (P04839 whole entry, looked up): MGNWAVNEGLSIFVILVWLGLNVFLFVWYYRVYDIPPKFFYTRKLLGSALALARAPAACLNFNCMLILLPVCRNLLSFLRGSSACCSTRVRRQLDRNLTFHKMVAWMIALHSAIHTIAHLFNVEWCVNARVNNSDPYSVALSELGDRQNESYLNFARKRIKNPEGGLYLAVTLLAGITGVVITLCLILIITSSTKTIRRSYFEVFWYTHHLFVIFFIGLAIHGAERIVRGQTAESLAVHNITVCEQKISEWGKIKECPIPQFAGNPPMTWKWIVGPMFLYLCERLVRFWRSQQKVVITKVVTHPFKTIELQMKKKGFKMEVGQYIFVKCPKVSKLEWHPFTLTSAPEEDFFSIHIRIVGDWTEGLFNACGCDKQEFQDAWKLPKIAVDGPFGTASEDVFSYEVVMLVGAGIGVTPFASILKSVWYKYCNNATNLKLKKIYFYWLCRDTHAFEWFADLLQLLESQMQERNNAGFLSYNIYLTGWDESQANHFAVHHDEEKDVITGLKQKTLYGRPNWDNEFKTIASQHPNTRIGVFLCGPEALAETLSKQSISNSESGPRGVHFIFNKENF
# Sequence of NADPH oxidase 5 (Homo sapiens) (Q96PH1 whole entry, looked up): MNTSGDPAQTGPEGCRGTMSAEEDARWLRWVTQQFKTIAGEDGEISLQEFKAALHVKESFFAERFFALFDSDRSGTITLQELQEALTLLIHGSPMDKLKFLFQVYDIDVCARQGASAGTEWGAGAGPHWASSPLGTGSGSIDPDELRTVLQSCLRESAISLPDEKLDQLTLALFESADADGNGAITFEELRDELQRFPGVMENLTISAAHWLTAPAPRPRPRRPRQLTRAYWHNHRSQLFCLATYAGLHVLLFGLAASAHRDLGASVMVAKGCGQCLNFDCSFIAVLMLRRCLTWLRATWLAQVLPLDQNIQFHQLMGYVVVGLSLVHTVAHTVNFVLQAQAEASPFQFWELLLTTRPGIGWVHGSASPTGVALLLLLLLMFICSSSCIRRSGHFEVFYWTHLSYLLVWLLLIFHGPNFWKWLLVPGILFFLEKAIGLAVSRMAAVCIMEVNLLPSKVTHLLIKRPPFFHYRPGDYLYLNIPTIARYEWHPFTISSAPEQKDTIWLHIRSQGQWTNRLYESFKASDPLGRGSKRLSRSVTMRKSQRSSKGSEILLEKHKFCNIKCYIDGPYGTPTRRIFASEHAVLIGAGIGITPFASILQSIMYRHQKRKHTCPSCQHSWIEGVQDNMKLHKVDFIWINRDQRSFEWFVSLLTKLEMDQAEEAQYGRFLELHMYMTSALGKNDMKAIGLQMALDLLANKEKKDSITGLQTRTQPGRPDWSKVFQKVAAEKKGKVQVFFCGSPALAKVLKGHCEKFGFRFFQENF
Structure (SMILES),z-score [1],composite z-score [2],z-score [3],z-score [4],z-score [5],z-score [6],z-score [7],z-score [8],z-score [9],z-score [10],z-score [11],z-score [12],z-score [13],z-score [14],z-score [15],z-score [16],z-score [17],z-score [18],z-score [19],z-score [20]
C=C(CCCC)/C(=C/C[C@@H](OC(=O)c1ccncc1)c1ccc(CO)o1)c1cc(C(=O)OC)ccc1OC,0.722 (inactive),0.0263,8.99 (active),1.07 (inactive),2.84 (inactive),0.454 (inactive),0.739,-0.268 (inactive),-1.08 (inactive),-1.52,1.25,-0.1,0.743,-2.63,-2.58,0.0818,-0.239 (inactive),-0.812,-2.01,-0.269 (inactive)
O=C(NCc1ccccc1)[C@@H]1c2ccccc2C(=O)N(C2CCCCC2)[C@H]1c1ccc(CO)cc1,-0.246 (inactive),-0.458,2.67 (inactive),0.0744 (inactive),0.473 (inactive),0.475 (inactive),-0.127,-0.245 (inactive),0.684 (inactive),0.725,1.53,-0.116,1.54,0.499,-0.0572,2.46,0.401 (inactive),0.739,-0.531,-0.222 (inactive)
CCCC[C@@H]1C[C@H]1[C@@H](NC(=O)c1ccccc1)c1ccc(-c2ccccc2)cc1,-1.66 (inactive),0.212,11.5 (active),1.95 (inactive),1.57 (inactive),1.16 (inactive),0.319,-1.68 (inactive),-2.79 (inactive),0.666,-1.54,-1.15,-3.24,-2.55,-4.26,-3.59,-0.49 (inactive),-0.568,-2.19,-1.31 (inactive)
O=C1O[C@H](c2ccccc2)[C@H](c2ccccc2)N2[C@H]1[C@@H](C(=O)NC[C@H](O)c1ccccc1)[C@]1(C(=O)Nc3ccc(C#CC4(O)CCCCCC4)cc31)[C@H]2c1ccccc1OCCO,0.0511 (inactive),0.701,3.8 (inactive),2.21 (inactive),-0.957 (inactive),2.07 (inactive),-0.0056,0.65 (inactive),0.267 (inactive),1.39,-0.509,0.0001,-4.63,-3.33,-4.19,-2.67,3.14 (inactive),-0.99,-2.01,-1.39 (inactive)
Cc1ccc(N2C(=O)c3ccccc3[C@@H](C(=O)NC(C)C)[C@@H]2c2ccc(CO)cc2)nc1,0.358 (inactive),-0.641,2.41 (inactive),0.474 (inactive),0.884 (inactive),0.596 (inactive),0.45,0.0802 (inactive),-1.16 (inactive),-2.61,-0.749,-0.0953,-0.617,0.385,-0.526,0.199,-0.286 (inactive),0.918,-0.67,2.16 (inactive)
COc1ccc([Si](C)(C)[C@H]2[C@H](CCO)O[C@@]3(C(=O)N(Cc4ccccc4)c4ccc(N5C(=O)COc6ccccc65)cc43)[C@@H]2C)cc1,0.592 (inactive),0.167,5.33 (inactive),2.16 (inactive),1.3 (inactive),1.65 (inactive),2.08,-1.74 (inactive),1.53 (inactive),0.595,-0.831,0.281,-3.01,-3,-3.25,-0.111,1.46 (inactive),-0.855,-1.47,-1.74 (inactive)
CCCC[C@H]1OB(O)C[C@H]2C1=C(C)Cn1c(=O)n(-c3ccccc3)c(=O)n12,-2.02 (inactive),-0.677,0.0016 (inactive),0.408 (inactive),0.393 (inactive),0.181 (inactive),0.441,-0.59 (inactive),-0.181 (inactive),-0.278,0.673,0.465,0.173,-0.337,-0.108,0.546,0.299 (inactive),-0.903,-0.503,0.0548 (inactive)
C=CCC(OC(C)=O)[C@@H]1[C@@H](N(Cc2ccc(-c3ccccc3)cc2)C(=O)c2ccc(C)cc2)c2cc(OCCCO)ccc2N1C(=O)Cc1ccc(OC)cc1 (stereo not given in full),2.25 (inactive),-0.0937,0.398 (inactive),-1.46 (inactive),-0.774 (inactive),-1.43 (inactive),1.52,-0.137 (inactive),1.01 (inactive),2.57,0.837,0.705,2.23,0.711,0.815,4.08,-0.172 (inactive),0.768,-0.496,0.267 (inactive)
C=C(C)[C@@H]1CC=C(C(O)C2C=CC3C(=O)N(Cc4ccccc4)C(=O)C3N2n2cnnc2)CC1 (stereo not given in full),-1.05 (inactive),0.298,1.48 (inactive),-0.289 (inactive),1.28 (inactive),-1.38 (inactive),1.65,-3.5 (inactive),-2.39 (inactive),-3.6,-0.675,0.233,-1.05,0.364,-0.176,-0.458,-0.403 (inactive),0.666,-2.13,0.159 (inactive)
COC(=O)[C@@]1(Cc2ccc(F)cc2)[C@H]2c3cc(C(=O)N(C)C)n(CCc4c[nH]c5ccc(OC)cc45)c3C[C@H]2CN1C(=O)c1ccccc1,-1.77 (inactive),0.441,6.52 (inactive),0.1 (inactive),1.24 (inactive),-0.975 (inactive),1.87,-3.45 (inactive),-3.18 (inactive),-5.53,-0.906,0.813,-0.885,-0.64,-1.79,0.922,-0.939 (inactive),-0.262,-1.82,-0.752 (inactive)
Cc1ccc(C(C)CC(O)C2C=CC3C(=O)NC(=O)C3N2Nc2ccccn2)o1 (stereo not given),0.488 (inactive),-0.154,0.494 (inactive),0.481 (inactive),-0.284 (inactive),0.606 (inactive),-0.439,0.36 (inactive),-2.17 (inactive),-1.52,0.378,-0.671,1.37,-0.333,0.635,0.117,-0.0169 (inactive),-0.263,-0.408,-0.793 (inactive)
COC(=O)[C@@]1(Cc2ccc(F)cc2)[C@H]2c3cc(C(=O)N4CCCC4)n(Cc4ccc(Cl)c(C(F)(F)F)c4)c3C[C@H]2CN1C(=O)c1ccccc1,-1.31 (inactive),1.99,3.16 (inactive),0.895 (inactive),0.923 (inactive),1.21 (inactive),-0.256,0.71 (inactive),0.705 (inactive),1.31,-0.463,-0.286,-0.452,-0.604,-2.4,1.09,-1.33 (inactive),-0.673,-1.96,-1.53 (inactive)
C=CCN1C(=O)[C@]2(COC(c3ccc(OCCCO)cc3)=N2)Cc2ccccc21,0.773 (inactive),0.228,23.7 (active),7.4 (inactive),3.23 (inactive),0.181 (inactive),1.3,-2.29 (inactive),0.0437 (inactive),-2.56,0.78,1.94,0.641,-1.22,-0.326,0.53,0.625 (inactive),-0.808,-0.599,-0.183 (inactive)
CCOC(=O)C[C@H]1[C@H](OC(=O)c2ccccc2-c2ccccc2)[C@@H](NC(=O)c2ccc(-c3ccccc3)cc2)c2cc(OCCCO)ccc2N1C(=O)c1ccccc1,0.657 (inactive),0.0121,0.568 (inactive),0.135 (inactive),1.02 (inactive),0.157 (inactive),1.1,0.35 (inactive),0.169 (inactive),1.46,0.168,0.405,0.188,0.0425,-0.602,1.5,0.247 (inactive),-0.312,-0.0178,0.0248 (inactive)
COc1ccc([Si](C)(C)[C@H]2[C@H](CCO)O[C@@]3(C(=O)N(Cc4cccc(N5C(=O)c6cccc7cccc5c67)c4)c4ccccc43)[C@@H]2C)cc1,0.0084 (inactive),-0.012,1.54 (inactive),2.2 (inactive),0.712 (inactive),1.31 (inactive),1.26,-0.139 (inactive),0.61 (inactive),1.6,-1.02,0.894,-3.98,-2.97,-4.23,-0.139,1.49 (inactive),-1.02,-1.34,-2.92 (inactive)
C=C(CCCC)C(=O)CC[C@H](OC(=O)c1ccccc1-c1ccccc1C(=O)O)c1ccc(CO)o1,-0.002 (inactive),-0.0984,1.69 (inactive),0.241 (inactive),1.2 (inactive),0.16 (inactive),-0.16,0.333 (inactive),-0.269 (inactive),-1.15,0.0743,0.418,-0.862,-0.0307,0.334,-0.373,-0.727 (inactive),-0.658,0.063,1.09 (inactive)
C=CCC(OC(C)=O)[C@@H]1[C@@H](N(Cc2cc3ccccc3o2)C(=O)c2ccc(C)cc2)c2cc(OCCCO)ccc2N1C(=O)c1ccc(-c2ccccc2)cc1 (stereo not given in full),1.33 (inactive),-0.519,1.8 (inactive),0.345 (inactive),-1.06 (inactive),0.115 (inactive),4.08,-1.59 (inactive),0.768 (inactive),2.25,2.54,1.34,1.8,0.217,1.46,2.87,-0.314 (inactive),0.614,-0.763,0.875 (inactive)
Cc1ccc(N2C(=O)c3ccccc3[C@](C)(C(=O)NCCN3CCOCC3)[C@@H]2c2ccc(CO)cc2)nc1,-0.285 (inactive),-0.229,1.12 (inactive),0.645 (inactive),2.69 (inactive),0.178 (inactive),-0.113,1.86 (inactive),0.236 (inactive),0.286,-0.68,0.994,-0.808,0.839,-1.49,0.144,-0.674 (inactive),-0.628,0.0375,0.667 (inactive)
